Compounds without any hit were thinned out: in the full panel of roughly 83,000, 20% have a hit.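 Growth was measured after 48 h exposure to one concentration of compound in 96-well plates. Values under 10 count as active.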 Values without a mark were called inactive. Active and inactive are the calls of the source.

We go through 26 compounds from PubChem BioAssay (NCI).

Test in all cases: NCI-60 one-dose screen, 48 h (100 = growth as untreated, 0 = no growth, -100 = all killed)
What all share (details): 10 µM unless noted

The subject of assay [1] is HCT-15 colon.
The test system of assay [2] is HT29 colon.
Assay [3] concerns SNB-75 CNS.
In assay [4] the test system is SNB-19 CNS.
Assay [5] relates to U251 CNS.
The test system of assay [6] is PC-3 prostate.
The subject of assay [7] is SK-MEL-5 melanoma.
In assay [8] the test system is UACC-62 melanoma.
Assay [9] concerns LOX IMVI melanoma.
In assay [10] the test system is SK-MEL-28 melanoma.

For `Cc1ncc(C(=O)Nc2ccc(CN3CCN(C)CC3)c(C(F)(F)F)c2)cc1C#Cc1c(N)ncc2ccc(C#N)cc12`, the growth in assay [1] is 28%; in assay [2] it was 11.9%; in assay [3], 56.4%; in [4], 77.5%; in [5], 68.5%; in assay [6], 48.7%. The growth was 16.2% in assay [7], 22.5% in assay [8], -62.4% (active) in assay [9] and 23.7% in [10].

Regarding `COC(=O)c1cc2c(=O)[nH]cc3c2c(n1)CCC3`, the growth in [1] is 113%; in assay [2], 105%; in assay [3], 104%; in [4] it was 96.2%; in assay [5], 103%; in assay [6], 93.6%. The growth is 104% in assay [7], 107% in [8], 104% in assay [9] and 105% in assay [10].

For `O=C(Nc1cccnc1)c1ccc2ccc3ccc(C(=O)Nc4cccnc4)nc3c2n1`, the growth in [1] was 19.9%; in [2], 7.42% (active); in assay [3], 40.6%; in assay [4] it was 13.2%; in assay [5] it was 12.2%; in [6], 33.2%. The growth in assay [7] is 26.3%; in [8] it was 29%; in [9], 14%; in [10], 17.7%.

Regarding `C[N+](C)(C)c1ncnc2[n-]cnc12`, the growth is 104% in assay [1]; 104% in [2]; 82.1% in assay [3]; 91.2% in [4]; 91.6% in [5]; 92% in assay [6]. Further, the growth in assay [7] was 90.1%; in [8], 83.2%; in assay [9], 75.5%; in assay [10] it was 94.6%.

On to `Cc1ccc(NC(=O)N[C@@H](Cc2cc(F)cc(F)c2)C(=O)N[C@@H]2C(=O)N3CCC[C@H]3C(=O)N3CCCC[C@H]3C(=O)N[C@@H](C)C(=O)N3C[C@H](C)C[C@H]3C(=O)O[C@H]2C)cc1`, for which the growth in [1] is 14.7%; in assay [2] it was 30.3%; in assay [3] it was 10.7%; in [4], 22%; in assay [5] it was 29.8%; in [6], 16.1%. Further, the growth in [7] was 10.8%; in assay [8], 25.8%; in assay [9], 38.2%; in assay [10], 39.4%.

On to `Nc1nc(Cl)c2ncn(Cc3cc4c(cc3I)OCO4)c2n1`, for which the growth in assay [1] was 25.1%; in assay [2], 9.61% (active); in [3] it was 73.5%; in assay [4] it was 61.9%; in [5], 53.5%; in assay [6], 39.1%. In addition, the growth in [7] is 72%; in assay [8] it was 45.7%; in [9] it was 11.8%; in [10] it was 87.7%.

Regarding `Cc1ccc(S(=O)(=O)n2cc(C(=O)C(=O)N3CCCCC3)c3ccccc32)cc1`, the growth in assay [1] is 79.9%; in [2], 88.3%; in [3], 73.8%; in assay [4], 97.7%; in [5], 91.3%; in [6] it was 52.1%. Also, the growth in assay [7] was 47.3%; in assay [8], 49.5%; in assay [9], 71.9%; in assay [10] it was 172%.

For the compound `Cn1cc(-c2noc(-c3cn(C)c4ncc(F)cc34)n2)c2cc(Br)ccc21`, the growth in assay [1] is 76%; in [2], 47.3%; in assay [3] it was 61.2%; in [4], 75.9%; in [5], 29.4%; in assay [6], 75.3%. For the same compound, the growth in [7] was 83.9%; in [8] it was 76.1%; in [9], 70.7%; in assay [10], 83.7%.

`COc1c(C(C)=O)c(OCCCCOc2c(C(C)=O)c(OC)c3ccoc3c2OC)c(OC)c2occc12`: the growth is 78.8% in assay [1]; 65.9% in assay [2]; 107% in [3]; 80% in assay [4]; 79.9% in assay [5]; 55.2% in [6]. The growth in assay [7] was 51.3%; in assay [8], 55.8%; in assay [9] it was 74.5%; in assay [10], 96.3%.

Turning to `N#C/C(=C(/O)CCCO)c1nc2ccccc2c(=O)[nH]1`, the growth in assay [1] is 103%; in assay [2], 108%; in assay [3] it was 80.6%; in assay [4], 105%; in assay [5] it was 103%; in assay [6] it was 92.9%. Besides, the growth in [7] is 107%; in assay [8], 96%; in assay [9], 98%; in [10], 110%.

In the case of `COc1ccc(-c2ccc(NNC(=O)c3ccc(F)cc3)nn2)cc1OC`, the growth in [1] was 64.1%; in assay [2], 59.7%; in assay [3] it was 8.18% (active); in assay [4], 68.3%; in assay [5], 77.1%; in assay [6], 73.5%. Besides, the growth was 71.6% in [7], 88.6% in assay [8], 44.2% in [9] and 101% in assay [10].

Turning to `COc1ccc(C(=O)CSc2nnc(-c3cc(-c4ccccc4)nc4ccccc34)o2)cc1`, the growth was 103% in assay [1]; 113% in assay [2]; 102% in [3]; 94.3% in assay [4]; 103% in assay [5]; 105% in assay [6]. The growth in assay [7] is 105%; in assay [8] it was 98%; in assay [9], 101%; in assay [10], 109%.

Regarding `Cc1cc(SC#N)ncn1`, the growth in [1] was 102%; in assay [2], 108%; in assay [3] it was 86.7%; in assay [4] it was 103%; in assay [5], 103%; in assay [6], 107%. Moreover, the growth in [7] was 100%; in [8] it was 93.5%; in assay [9], 93.7%; in assay [10], 114%.

Consider `O=c1[nH]c2cc(Cl)c(Cl)cc2n2cc3ncccc3c12`, for which the growth in assay [1] was 85.9%; in assay [2], 67.9%; in assay [3] it was 67.2%; in [4], 86.8%; in assay [5], 72.6%; in assay [6], 72.8%. Moreover, the growth in assay [7] is 84.8%; in assay [8], 57.8%; in [9], 81.6%; in [10], 120%.

For the compound `CCCCCCCCCCCCCCCCCCNC(=S)N/N=C/c1ccc(OC)c(OC)c1`, the growth in assay [1] is 88.4%; in [2] it was 99.9%; in [3], 88.2%; in assay [4], 94%; in assay [5] it was 90.1%; in [6], 92.1%. Also, the growth was 95.3% in assay [7], 86.1% in assay [8], 95.2% in [9] and 100% in [10].

Turning to `O=C(CCCCCCSc1nc(-c2ccc(Cl)cc2)cc(-c2ccc(Cl)cc2)n1)NO`, the growth in [1] was 23.6%; in [2], 20.4%; in [3], 57.7%; in [4], 37.3%; in assay [5], 16.6%; in assay [6], 42.8%. Further, the growth was 5.66% (active) in [7], 16.1% in assay [8], 2.18% (active) in [9] and 57.8% in [10].

On to `C[C@@H]1C[C@H]2C(=O)O[C@@H](C)[C@H](NC(=O)[C@H](Cc3cc(F)cc(F)c3)NC(=O)Nc3ccc(C4CC4)cc3F)C(=O)N3CCC[C@H]3C(=O)N3CCCC[C@H]3C(=O)N[C@@H](C)C(=O)N2C1`, for which the growth is 6.12% (active) in assay [1]; 10.5% in assay [2]; 6.49% (active) in assay [3]; 15.8% in [4]; 20.3% in assay [5]; 12% in assay [6]. Besides, the growth was -47.6% (active) in assay [7], 3.87% (active) in [8], 19.2% in assay [9] and 18.3% in [10].

In the case of `COc1ccc2nc3ccccc3c(NCCNCCO)c2c1`, the growth in assay [1] is 19.6%; in assay [2] it was -11.9% (active); in assay [3], -53.2% (active); in assay [4], 1.53% (active); in [5], 6.95% (active); in [6], 4.92% (active). Besides, the growth in [7] was -32.9% (active); in assay [8], -70.2% (active); in [9], -52.2% (active); in assay [10], -70.4% (active).

`COc1cc(C)cc2oc3oc(=O)c(C(=O)c4cc5cc(Br)ccc5o4)cc3c(=O)c12`: the growth is 103% in [1]; 110% in assay [2]; 86.6% in assay [3]; 100% in assay [4]; 102% in assay [5]; 102% in assay [6]. For the same compound, the growth in [7] is 102%; in assay [8], 99.9%; in assay [9], 97.4%; in assay [10] it was 106%.

In the case of `NNC(=O)c1ccc(C(=O)NN)cc1`, the growth in assay [1] is 112%; in assay [2], 97.9%; in [3], 113%; in assay [4], 103%; in assay [5], 93.2%; in [6] it was 114%. Besides, the growth in [7] was 108%; in assay [8] it was 97.6%; in assay [9], 102%; in assay [10], 114%.

For the compound `Cc1ccc(-n2nc3n(/c2=N\C(=O)NS(=O)(=O)c2ccc(C)cc2)CCN3C2=NCCN2)cc1`, the growth in assay [1] is 105%; in assay [2], 107%; in assay [3] it was 85.6%; in assay [4], 99.2%; in assay [5], 105%; in [6], 96.4%. For the same compound, the growth in [7] was 105%; in assay [8] it was 95.9%; in assay [9] it was 113%; in assay [10], 101%.

Consider `N#Cc1c(N2CCOCC2)nc(=S)[nH]c1-c1ccco1`, for which the growth in [1] is 71.4%; in assay [2], 63.7%; in assay [3], 15.9%; in [4], 83.8%; in [5], 76.4%; in assay [6] it was 42.6%. The growth was 62.6% in [7], 43.7% in assay [8], 63.7% in [9] and 77.6% in assay [10].

With `Oc1c(CNCCNCc2cc(Cl)cc(Cc3ccccc3)c2O)cc(Cl)cc1Cc1ccccc1`, the growth in [1] was 25.7%; in assay [2], 30.6%; in [3] it was 28.4%; in assay [4], 2.51% (active); in [5], 17%; in assay [6] it was 40.9%. For the same compound, the growth is -13.2% (active) in [7], -11.5% (active) in assay [8], 4.57% (active) in assay [9] and 19.5% in [10].

On to `CCN(CC)CCCC(C)Nc1ccnc2cc(Cl)c(SCc3ccccc3)cc12` (stereo not given), for which the growth is -68.8% (active) in assay [1]; -56.4% (active) in [2]; -86.2% (active) in assay [3]; -34.9% (active) in assay [4]; -54.3% (active) in [5]; -7.16% (active) in [6]. Also, the growth was -94.9% (active) in [7], -90.8% (active) in [8], -90.9% (active) in assay [9] and -82.5% (active) in assay [10].

Regarding `CCOC(=O)c1nn(C2CCCCO2)c2ccc(NC(=O)Cn3nnc4ccccc43)cc12` (stereo not given), the growth in [1] is 95.9%; in [2], 115%; in assay [3], 78.6%; in [4], 86.5%; in assay [5] it was 96.4%; in assay [6], 110%. Also, the growth in [7] is 99.1%; in assay [8], 99.9%; in [9], 96.5%; in assay [10], 106%.

On to `COc1ccc2c(c1)c(-c1noc(-c3cn(C)c4ncc(F)cc34)n1)cn2C`, for which the growth in [1] is 84.7%; in [2] it was 78.2%; in [3], 94.9%; in assay [4] it was 76.2%; in assay [5] it was 76.6%; in assay [6] it was 91.7%. Also, the growth was 74.8% in [7], 83.9% in assay [8], 52.4% in assay [9] and 91.3% in assay [10].
